An excerpt weighted towards active compounds, which were near 1.8% of everything screened.
Fam108B counter: blocks mouse Fam108B hydrolase in RBBP9 counter-screen; inhibition, % at 9.51 µM; recombinant Fam108B, FP-Rh probe fluorescence polarization; hit rate 0.33% among 300,000; AID 1947;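 active = inhibition above the screen mean inhibition plus 3 SD, computed separately per campaign, cut at about 18% in these data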;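 also: inhibitors lower polarization as less probe binds the enzyme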
PME-1 inh: blocks human protein phosphatase methylesterase 1 | recombinant PME-1, FP-Rh probe fluorescence polarization | hit rate 0.53% among 320,000 | Q9Y570 | AID 2130 | inhibition, % at 5.9 µM;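 active = inhibition above the campaign mean of all compounds plus 3 SD, cut at about 26% in these data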;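 also: competitive labeling of PME-1 active site by serine hydrolase directed probe; inhibitors block probe labeling so polarization falls and inhibition rises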
LYPLA1 inh: counter-screen for PME1 inhibitors: inhibitors of human LYPLA1; recombinant LYPLA1, FP-Rh probe fluorescence polarization; inhibition, % at 5.9 µM; O75608; hit rate 0.16% among 320,000; AID 2174;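 active = inhibition above the mean of all tested compounds plus 3 SD, set per campaign, cut at about 14% in these data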;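 also: inhibitors block serine hydrolase probe labeling of LYPLA1 so polarization falls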
PAD4 inh: blocks human protein arginine deiminase 4; inhibition, % at 6.36 µM; hit rate 0.41% among 330,000; AID 485272; recombinant PAD4, RCA probe fluorescence polarization; Q9UM07;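 active = percent inhibition above a cutoff equal to the mean of all tested compounds plus 3 SD, cut at about 15% in these data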
GSTO1 inh: GSTO1 inhibition, counter-screen for RBBP9 inhibitors; P78417; recombinant GSTO1, activity-based probe fluorescence polarization; inhibition, % at 5.96 µM; hit rate 1.1% among 300,000; AID 1974;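 active = inhibition above the campaign mean inhibition plus 3 SD, cut at about 35% in these data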
Target sequence (P78417 whole entry, looked up): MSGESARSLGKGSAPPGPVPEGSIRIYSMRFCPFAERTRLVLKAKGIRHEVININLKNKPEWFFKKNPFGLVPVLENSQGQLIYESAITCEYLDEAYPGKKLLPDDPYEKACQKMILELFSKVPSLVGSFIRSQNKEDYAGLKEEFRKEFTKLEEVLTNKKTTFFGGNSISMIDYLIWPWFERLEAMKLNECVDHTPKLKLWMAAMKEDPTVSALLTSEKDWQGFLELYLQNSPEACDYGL
LYPLA2 counter: counter-screen for PME1 inhibitors: inhibitors of human LYPLA2 | O95372 | recombinant LYPLA2, FP-Rh probe fluorescence polarization | inhibition, % at 5.9 µM | hit rate 0.38% among 320,000 | AID 2177;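 active = inhibition above the screen-wide mean plus 3 SD, limit set per campaign, cut at about 26% in these data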
Target sequence (O95372 whole entry, looked up): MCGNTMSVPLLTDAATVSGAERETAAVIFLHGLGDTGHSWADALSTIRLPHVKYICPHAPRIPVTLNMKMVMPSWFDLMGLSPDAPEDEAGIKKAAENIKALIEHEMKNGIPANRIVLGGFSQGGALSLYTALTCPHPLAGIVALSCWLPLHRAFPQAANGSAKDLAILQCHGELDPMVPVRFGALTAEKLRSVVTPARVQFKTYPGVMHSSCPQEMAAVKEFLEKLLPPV
GSTO1 confirm: GSTO1 (human) inhibition, confirmation. shares compounds with GSTO1 inh. recombinant GSTO1, probe fluorescence polarization. inhibition, % at 5.96 µM. hit rate 54% among 2,400;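 active = inhibition above the primary screen's cutoff, its mean inhibition plus 3 SD, cut at about 35% in these data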;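 also: loss of polarization as inhibitors block binding of rhodamine sulfonate ester activity probe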
GSTO1 recomb ABPP: inhibitors of recombinant human GSTO1. shares compounds with GSTO1 inh. gel ABPP SE-Rh probe fluorescence. inhibition, % at 1 µM. hit rate 30% among 130. AID 463110;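 active = inhibition of the enzyme GSTO1 above about 75%, limit read from the data; inactive = inhibition below that limit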
LYPLA1 conf: LYPLA1 (human) inhibition, confirmation counter-screen; recombinant LYPLA1, FP-Rh probe fluorescence polarization; hit rate 69% among 480; shares compounds with LYPLA1 inh; inhibition, % at 5.9 µM;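 active = mean inhibition across replicates above the hit cutoff set in the primary screen, cut at about 15% in these data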;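 also: loss of FP-Rh probe labeling of LYPLA1 seen as lower polarization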
LYPLA2 conf: LYPLA2 (human) inhibition, confirmation counter-screen; hit rate 72% among 1,100; shares compounds with LYPLA2 counter; inhibition, % at 5.9 µM; recombinant LYPLA2, FP-Rh probe fluorescence polarization;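 active = mean inhibition across replicates above the hit cutoff set in the primary screen, cut at about 26% in these data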;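 also: blocked labeling of the enzyme by serine hydrolase FP-Rh probe lowers polarization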
PAD4 FP conf: confirmation of human PAD4 inhibitors; shares compounds with PAD4 inh; recombinant PAD4, RCA probe fluorescence polarization; inhibition, % at 6.36 µM; hit rate 28% among 1,200; AID 488796;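 active = mean inhibition across replicates above the hit cutoff set by the earlier primary screen, cut at about 15% in these data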;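 also: inhibitors block active-site labeling by the probe so polarization falls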
Large screens that a line does not name were inactive (follow-up assays come after a bar, where shown); ! = a repeat was not active.

O=C1C(c2ccccc2)=C(N2CC2)c2ccccc21	GSTO1 inh 40.8 | GSTO1 confirm inactive
COCCOC(=O)c1c(N)n(Cc2ccc(OC)cc2)c2nc3ccccc3nc12	none
O=C(CN1CCCC1=O)N1CCOCC1	GSTO1 inh 56.0 | GSTO1 confirm inactive
N=c1sccn1Cc1ccc(Cl)cc1Cl	GSTO1 inh 74.6 | GSTO1 confirm inactive
CC1CCN(C(=O)CCl)CC1	GSTO1 inh 93.1 | GSTO1 confirm 95.0 | GSTO1 recomb ABPP 83.0
O=C(NC1CN2CCC1CC2)c1cc(Cl)c([N+](=O)[O-])c2nc[nH]c12 (configuration not stated)	none
Clc1ccc(C(c2ccc(Cl)cc2)n2cc[n+](CC(OCc3ccc(Cl)cc3Cl)c3ccc(Cl)cc3Cl)c2)cc1 (configuration not stated)	LYPLA1 inh 22.0, LYPLA2 counter 32.0 | LYPLA1 conf 52.2 | LYPLA2 conf 43.5
N/C(=N\[N+](=O)[O-])N1CCN(C(=O)Oc2ccccc2)CC1	none
CNc1ccc2oc(C[C@H]3O[C@@]4(CC[C@H]3C)O[C@H]([C@H](C)C(=O)c3ccc[nH]3)[C@H](C)C[C@H]4C)nc2c1C(=O)O	PAD4 inh 56.9, GSTO1 inh 42.3 | GSTO1 confirm inactive | PAD4 FP conf inactive
C=CCN1CC[C@@]2(C)c3cc(O)ccc3CC1[C@@H]2C	none
O=C(Nc1ccc(F)c([N+](=O)[O-])c1)N1C[C@H]2C[C@@H](C1)c1cccc(=O)n1C2	none
CCOC(=O)c1c(NS(=O)(=O)c2ccccc2)n(CCCOC)c2nc3ccccc3nc12	PME-1 inh 33.2, LYPLA1 inh 83.2, PAD4 inh 78.9, GSTO1 inh 93.1, LYPLA2 counter 96.2 | GSTO1 confirm 58.9 | LYPLA1 conf inactive | LYPLA2 conf inactive | PAD4 FP conf inactive
Oc1c(Br)cc(Br)cc1Br	none (no result: Fam108B counter, GSTO1 inh)
CC(=O)N1N=C2C3CCN(CC3)C2C1c1cccc2ccccc12 (configuration not stated)	none
CCN1C(=O)/C(=C/c2ccc3c(c2)CCN3CCCCl)C(=O)NC1=S	GSTO1 inh 55.8 | GSTO1 confirm 69.7
Oc1c(Br)c(Br)c(Br)c(Br)c1Br	PME-1 inh 74.8, LYPLA1 inh 25.1, LYPLA2 counter 55.8 (no result: Fam108B counter, GSTO1 inh) | LYPLA1 conf 30.2 | LYPLA2 conf 58.4
Cc1ccccc1NC(=O)NCCN1CC1	none
CC(C)(C)c1o[nH]c(=O)c1CC(N)C(=O)O (configuration not stated)	none
O=C(CN1CCCC1=O)Nc1ccccc1	none
c1ccc(-c2[nH]c[n+](CC3CO3)c2-c2ccccc2)cc1 (configuration not stated)	GSTO1 inh 75.9 | GSTO1 confirm 80.9 | GSTO1 recomb ABPP inactive
O=C(O)CC1OCC=C2CN3CCC45C6=CC(=O)C(=O)C([N+](=O)[O-])=C6NC4C1C2CC35 (configuration not stated)	PAD4 inh 66.1, GSTO1 inh 78.6 | GSTO1 confirm 81.9 | PAD4 FP conf 60.1
Oc1ccc2c3c1O[C@H]1c4[nH]c5ccccc5c4C[C@@]4(O)[C@@H](C2)N(CC2CC2)CC[C@]314	none
COc1cc2c(cc1OC)-c1c(OC)c(OC)cc3c1[C@H](C2)N(C)CC3	PAD4 inh 23.0, GSTO1 inh 47.3 | GSTO1 confirm 71.4 | PAD4 FP conf inactive
CN(C)C1C(=O)C(C(N)=O)=C(O)C2(O)C(=O)C3=C(O)c4c(O)cccc4C(C)(O)C3C(O)C12 (configuration not stated)	GSTO1 inh 68.4 | GSTO1 confirm 41.9
O=C1Nc2cc(C(=O)N3CCC4(CC3)OCCO4)ccc2NC1CSCc1cccc(F)c1 (configuration not stated)	none
COc1ccc2c(c1)c(C(=O)O)c(C)n2CC(C)C	none
CN(C)N=O	none (no result: Fam108B counter, GSTO1 inh)
COCCNC(=O)c1c(N)n(CCC(C)C)c2nc3ccccc3nc12	PAD4 inh 40.0, GSTO1 inh 75.0 | GSTO1 confirm inactive | PAD4 FP conf inactive
CC[C@@H](CO)NC(=O)[C@@H]1C=C2c3cccc4c3c(cn4C)C[C@H]2N(C)C1	PAD4 inh 22.3!, GSTO1 inh 47.8! | GSTO1 confirm inactive | PAD4 FP conf inactive
Oc1ccc2c3c1O[C@H]1c4[nH]c5ccccc5c4C[C@@]4(O)C(C2)N(CC2CC2)CC[C@]314	GSTO1 inh 40.5 | GSTO1 confirm inactive
Cc1nn(CC(=O)N2CCC3(CC2)OCCO3)c(=O)c2cc3ccccc3n12	none
O=C1NC(=S)N(C2CC2)C(=O)/C1=C/c1ccc2c(c1)CCN2CCCCl	GSTO1 inh 55.9 | GSTO1 confirm 63.4
COC(=O)C1C(O)CC2CCC1N2C (configuration not stated)	none (no result: Fam108B counter, PME-1 inh, LYPLA1 inh, GSTO1 inh, LYPLA2 counter)
Clc1ccc(CO/N=C(\Cn2ccnc2)c2ccc(Cl)cc2Cl)c(Cl)c1	none
CC(C)(C)N1C(=O)NC(=O)/C(=C\c2ccc3c(c2)CCN3CCCCl)C1=O	GSTO1 inh 38.4 | GSTO1 confirm 66.5
CC(=O)N1CC(=O)Nc2ccc(F)cc2C1c1ccccc1 (configuration not stated)	none
CN1CC[C@@]2(C)c3cc(O)ccc3N(C)C2O1 (some centres not stated)	PAD4 inh 44.8, GSTO1 inh 85.0 | GSTO1 confirm 51.5 | PAD4 FP conf inactive
Cn1c(O)c(C2=NN(C(=O)CCl)C(c3ccccc3)C2)c(=O)n(C)c1=O (configuration not stated)	GSTO1 inh 101.7 | GSTO1 confirm 98.0
Cc1cc(OC(=O)N(C)C)nc2c1c(C)nn2C	none
COc1cc(O)c(C(=O)O)c(-c2cc(O)c(O)cc2C)c1	GSTO1 inh 63.7 | GSTO1 confirm inactive
c1ccc(C2CC3CC(c4ccco4)N2O3)cc1 (configuration not stated)	none
CN1OC[C@@H]2COc3ccc4ccccc4c3[C@@H]21	none
Cc1cccc(-n2c(=S)[nH]c3ccccc3c2=O)n1	none
